Records with an inconclusive call do not appear. Unmarked numbers belong to inactive results.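 The calls were made as follows: active = compounds whose dose-response curve shows a full or clear partial loss of cell viability, called from curve shape rather than a numeric limit; inconclusive = weak partial curves or an effect only at the top dose; inactive = no dose-dependent loss of viability.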
test: Cell Viability - Hek293 (AID 427); details: qHTS;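 also: cells exposed to compound for 40 hours at 37 °C before reading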
Text: NIH Chemical Genomics Center [NCGC]
NIH Molecular Libraries Screening Centers Network [MLSCN]
National Institutes of Environmental Health Sciences [NIEHS]
National Toxicology Program [NTP]
We have developed a 1536-well cell-based assay for quantitative high throughput screening (qHTS) against a number of cell lines to determine in vitro cytotoxicity of small molecules. This particular assay uses the Hek 293 cell line which is derived from human embryonic kidney cells (transformed with adenovirus).
NCGC Assay Protocol Summary:
The CellTiter-Glo luminescent cell viability assay (Promega) is a homogeneous method to measure the number of viable cells in culture. The end point readout of this assay is based on quantitation of intracellular ATP, an indicator of metabolic activity, using the luciferase reaction. Luciferase catalyzes the oxidation of beetle Luciferin to oxyluciferin and light in the presence of ATP. The luminescent signal is proportional to amount of ATP present.
Using the CellTiter-Glo luminescent cell viability assay, the amount of cellular ATP was measured in the Hek293 cell line with complete culture medium following compound treatment for 40 hours. The assay was performed in opaque white Kalypsys 1536-well plates. In the screen, tamoxifen and doxorubicin were used as positive controls. Library compounds were measured for their ability to cause acute toxicity in the cell line, as reflected by a decrease in intracellular ATP levels, in a concentration-dependent manner. Data were normalized to the controls for basal activity (DMSO only) and 100% inhibition (100 uM tamoxifen). AC50 values were determined from concentration-response data modeled with the standard Hill equation.
qHTS protocol fo CellTiter Glo Hek 293 cellular assay
[Step] [Parameter] [Value] [Description]
2. Time; 5 hr; 37 °C incubation
4. Controls; 23 nL; Tamoxifen 0.34 uM to 100 uM & Doxorubicin 0.02 nM to 100 uM
5. Time; 40 hr; 37 °C incubation
6. Reagent; 5 uL; CellTiter Glo reagent
7. Time; 20 min; Room Temperature
8. Detection; Luminescence; Viewlux plate reader
Keywords: cell viability, cytotoxicity, Hek293 cell line, luminescence, NTPHTS, NTPHTS_NCGC, NIEHS, EPA, DSSTox, MLSMR, MLSCN, NIH Roadmap, qHTS, NCGC
Potency is read from the fitted curve at half-maximal effect.

Row | SMILES | Potency [µM]
1 | O=Nc1ccc(NO)cc1 | > 92
2 | C[C@@H]1CC2(OC3C[C@@]4(C)C5=CC[C@H]6C(C)(C)C(O[C@@H]7OC[C@@H](O)[C@H](O)[C@H]7O)CC[C@@]67C[C@@]57CC[C@]4(C)C31)OC(O)C1(C)OC21 (stereo not given in full) | > 92
3 | CC(=C/C=C/C(C)=C/C=C/C=C(C)/C=C/C=C(C)/C=C/C(=O)O)/C=C/C(=O)O | > 92
4 | CCCCC(CC)COCC1CO1 (stereo not given) | > 92
5 | CCNc1ccccc1 | > 92
6 | CCCCCCO | > 92
7 | CNc1ccccc1 | > 92
8 | FB(F)F | > 92
9 | Clc1ccc(Cl)c(Cl)c1Cl | > 92
10 | CSCCC=O | > 92
11 | Cc1ccc(Br)cc1 | > 92
12 | CCCCCO | > 92
13 | Cc1cccc(C(=O)O)c1[N+](=O)[O-] | > 92
14 | CC(=O)c1cccc([N+](=O)[O-])c1 | > 92
15 | Cc1c(C(=O)O)cccc1[N+](=O)[O-] | > 92
16 | COC(=O)CC#N | > 92
17 | COC(=O)CCCC(=O)OC | > 92
18 | CCCCC(CC)C(=O)O (stereo not given) | > 92
19 | O=Cc1ccc(CO)o1 | > 92
20 | CC/C=C/C#N | > 92

Row | SMILES | Potency [µM]
21 | C=C(C)C1CC=C(C)C(OC(C)=O)C1 (stereo not given) | > 92
22 | Nc1cccc(S(=O)(=O)O)c1 | > 92
23 | O=[N+]([O-])c1ccccc1CCO | > 92
24 | CC(CCl)OC(C)CCl (stereo not given) | > 92
25 | Cc1cc([N+](=O)[O-])ccc1N | > 92
26 | CCOCCO | > 92
27 | CC(C)(C)OC=O | > 92
28 | CC1CCCO1 (stereo not given) | > 92
29 | CCN(C(=O)N(CC)c1ccccc1)c1ccccc1 | > 92
30 | COc1ccccc1[N+](=O)[O-] | > 92
31 | CC(C)(C)OCC1CO1 (stereo not given) | > 92
32 | C=CCCCCCC | > 92
33 | C[C@@H]1CC2(OC[C@]3(C)O[C@H]23)O[C@H]2C[C@@]3(C)[C@@H]4CC[C@H]5C(C)(C)C(O[C@@H]6OC[C@@H](O)[C@H](O)[C@H]6O)CC[C@@]56C[C@@]46CC[C@]3(C)[C@@H]12 (stereo not given in full) | > 92
34 | C=C(C)C(=O)OC | > 92
35 | COc1cccc(N)c1 | > 92
36 | Cc1cccc(C(=O)O)c1 | > 92
37 | FC(F)(F)c1ccccc1Cl | > 92
38 | Cc1ccc(C)c(N)c1 | > 92
39 | CC(=O)Nc1ccc(N)cc1 | > 92
40 | CC(=O)Nc1ccc(C)cc1 | > 92

From PubChem BioAssay (NCATS)
